# Test results as given in PubChem BioAssay (EPA / NIEHS).
# Inconclusive results are not listed. The source made the active and inactive calls. The calls were made as follows, unless noted: active = hit-call score of the fitted dose curve at least 0.9, where 1 is the maximum; inconclusive = response in the unintended direction; inactive = score below 0.9.
# Tests used:
# [1] = BSK_4H_Eotaxin3: BioMAP Diversity Plus: 4H Assay for Eotaxin 3 Biomarker Activity (AID 2283000; active = hit-call score of the fitted dose curve at least 0.9, where 1 is the maximum; inactive = score below 0.9;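 also: CCL26 protein level quantified by ELISA in parallel with SRB cytotoxicity check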); conditions: primary human endothelial cells (HUVEC); actives raise or lower the signal
# Summary of the method: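 ELISA quantitation of CCL26 (Eotaxin-3) protein from chemically dosed human vascular endothelial cells at 24 h; increases and decreases both scored relative to DMSO-treated baseline.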
# [2] = read-out: Intercellular Adhesion Molecule 1 (ICAM1), ICAM1 (gene 3383); test: BSK_3C_ICAM1: BioMAP Diversity Plus: 3C Assay for Intercellular Adhesion Molecule 1 (ICAM1) Biomarker Activity (AID 2283003; active = hit-call score of the fitted dose curve at least 0.9, where 1 is the maximum; inactive = score below 0.9); conditions: primary human endothelial cells (HUVEC); actives raise or lower the signal
# Summary of the method: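 Primary human umbilical vein endothelial cells in the BioMAP 3C system were exposed to chemicals for 24 h, then ICAM-1 was quantified by ELISA. Activity was fitted bidirectionally against the DMSO negative control baseline.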
# [3] = BSK_3C_Proliferation: Cell Proliferation Assessment in the BioMAP Diversity Plus: 3C Assay (AID 2283006; active = hit-call score of the fitted dose curve at least 0.9, where 1 is the maximum; inactive = score below 0.9); conditions: primary human endothelial cells (HUVEC)
# Summary of the method: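 Human umbilical vein endothelial cells were grown sub-confluent and exposed to chemical for 48 h, then fixed with 10% TCA and stained with 0.1% sulforhodamine B; absorbance at 560 nm gave relative cell number, fitted bidirectionally against DMSO baseline.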
# [4] = target: human Peroxisome Proliferator-activated Receptor alpha (PPARa), PPARA (gene 5465) (UniProt Q07869); test: ATG_PPARa_TRANS: Attagene TRANS-FACTORIAL HepG2 Assay for human Peroxisome Proliferator-activated Receptor alpha (PPARa) (AID 2283001);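 as to AC50: potency for gain of reporter signal over DMSO so agonist or activator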
# Sequence of human Peroxisome Proliferator-activated Receptor alpha (PPARa), PPARA (gene 5465) (Q07869 whole entry, looked up, the tested form may be a part): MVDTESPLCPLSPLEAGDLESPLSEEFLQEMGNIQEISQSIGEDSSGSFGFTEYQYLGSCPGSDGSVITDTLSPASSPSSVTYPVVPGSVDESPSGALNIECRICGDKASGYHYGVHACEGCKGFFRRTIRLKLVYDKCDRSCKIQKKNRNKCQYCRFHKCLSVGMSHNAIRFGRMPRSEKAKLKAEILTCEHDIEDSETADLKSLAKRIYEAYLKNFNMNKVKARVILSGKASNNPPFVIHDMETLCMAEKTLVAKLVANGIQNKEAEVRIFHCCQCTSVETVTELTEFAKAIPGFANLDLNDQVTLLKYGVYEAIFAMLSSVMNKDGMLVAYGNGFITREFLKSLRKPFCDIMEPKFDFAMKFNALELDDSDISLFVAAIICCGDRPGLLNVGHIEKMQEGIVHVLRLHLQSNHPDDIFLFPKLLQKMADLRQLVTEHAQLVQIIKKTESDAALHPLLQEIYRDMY
# Summary of the method: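 Reporter transcripts from GAL4-UAS units in transfected HepG2 were quantified 24 h after dosing. Detection used reverse transcription, PCR, fluorescent primer extension and capillary electrophoresis, with DMSO as baseline.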
# [5] = target: human Peroxisome Proliferator-activated Receptor delta (PPARd), PPARD (gene 5467) (UniProt Q03181); test: ATG_PPARd_TRANS: Attagene TRANS-FACTORIAL HepG2 Assay for human Peroxisome Proliferator-activated Receptor delta (PPARd) (AID 2283002)
# Sequence of human Peroxisome Proliferator-activated Receptor delta (PPARd), PPARD (gene 5467) (Q03181 whole entry, looked up, the tested form may be a part): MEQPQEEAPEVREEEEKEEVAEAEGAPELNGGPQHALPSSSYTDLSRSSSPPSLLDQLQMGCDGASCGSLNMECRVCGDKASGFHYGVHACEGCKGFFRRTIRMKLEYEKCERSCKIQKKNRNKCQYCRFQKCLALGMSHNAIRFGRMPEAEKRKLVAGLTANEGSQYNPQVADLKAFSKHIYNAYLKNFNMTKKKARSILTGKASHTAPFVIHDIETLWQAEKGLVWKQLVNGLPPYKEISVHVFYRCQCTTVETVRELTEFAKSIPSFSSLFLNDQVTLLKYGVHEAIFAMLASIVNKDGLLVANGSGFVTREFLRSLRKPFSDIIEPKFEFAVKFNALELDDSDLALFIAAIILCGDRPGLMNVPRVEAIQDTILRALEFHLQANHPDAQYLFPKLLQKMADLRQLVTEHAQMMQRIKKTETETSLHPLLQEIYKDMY
# Summary of the method: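 Transient HepG2 transfection (multiple GAL4-UAS RTUs, chimeric receptor-Gal4); 24 h dosing; total RNA → oligo(dT) RT → PCR → 6-FAM primer extension → HpaI cut → CE. Positive direction vs DMSO.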
# [6] = target: Nuclear receptor subfamily 1 group I member 2 (Homo sapiens) (UniProt O75469); test: ATG_PXR_TRANS: Attagene TRANS-FACTORIAL HepG2 Assay for human Pregnane X Receptor (PXR) (AID 2283008)
# Sequence of Nuclear receptor subfamily 1 group I member 2 (Homo sapiens) (O75469 whole entry, looked up, the tested form may be a part): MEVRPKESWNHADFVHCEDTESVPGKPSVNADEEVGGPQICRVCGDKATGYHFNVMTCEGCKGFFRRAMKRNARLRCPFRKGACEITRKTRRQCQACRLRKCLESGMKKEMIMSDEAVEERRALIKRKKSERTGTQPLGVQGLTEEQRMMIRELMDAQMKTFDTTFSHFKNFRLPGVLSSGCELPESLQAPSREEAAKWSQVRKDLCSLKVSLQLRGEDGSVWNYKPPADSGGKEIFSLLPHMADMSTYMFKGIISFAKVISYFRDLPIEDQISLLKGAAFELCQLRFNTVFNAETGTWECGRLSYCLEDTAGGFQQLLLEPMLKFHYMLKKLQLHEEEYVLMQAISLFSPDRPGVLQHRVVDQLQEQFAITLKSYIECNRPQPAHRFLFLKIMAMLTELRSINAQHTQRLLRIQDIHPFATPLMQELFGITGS
# Summary of the method: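 Read-out is fluorescence of labelled reporter cDNA fragments separated by capillary electrophoresis after RT-PCR and HpaI digestion. Source: HepG2 cells carrying PXR-GAL4/UAS reporter constructs, treated 24 h; activity fitted upward relative to DMSO.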
# [7] = target: Peroxisome proliferator-activated receptor gamma (Homo sapiens) (UniProt P37231); test: ATG_PPARg_TRANS: Attagene TRANS-FACTORIAL HepG2 Assay for human Peroxisome Proliferator-activated Receptor-gamma (PPARg) (AID 2283007)
# Sequence of Peroxisome proliferator-activated receptor gamma (Homo sapiens) (P37231 whole entry, looked up, the tested form may be a part): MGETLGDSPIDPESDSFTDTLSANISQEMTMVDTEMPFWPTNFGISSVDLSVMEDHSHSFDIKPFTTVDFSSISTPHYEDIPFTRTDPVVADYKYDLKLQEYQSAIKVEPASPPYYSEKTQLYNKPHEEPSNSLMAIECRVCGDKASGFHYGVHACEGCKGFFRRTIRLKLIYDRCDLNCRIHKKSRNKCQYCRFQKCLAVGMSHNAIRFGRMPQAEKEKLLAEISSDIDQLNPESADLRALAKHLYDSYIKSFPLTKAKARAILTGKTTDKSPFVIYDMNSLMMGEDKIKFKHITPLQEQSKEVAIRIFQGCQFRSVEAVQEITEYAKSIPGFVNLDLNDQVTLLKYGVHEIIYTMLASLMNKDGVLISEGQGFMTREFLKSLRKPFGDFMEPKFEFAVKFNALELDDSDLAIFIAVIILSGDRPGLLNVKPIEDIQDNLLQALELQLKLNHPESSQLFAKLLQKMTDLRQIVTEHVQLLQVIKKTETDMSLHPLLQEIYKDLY
# Summary of the method: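 Endpoint reflects upward reporter mRNA change versus DMSO controls. Setup: transiently transfected HepG2, GAL4-UAS reporters driven by chimeric NR-Gal4, 24 h incubation, RT-PCR with capillary electrophoresis read-out.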
# [8] = target: human Retinoic Acid Receptor beta (RARb), RARB (gene 5915) (UniProt P10826); test: ATG_RARb_TRANS: Attagene TRANS-FACTORIAL HepG2 Assay for human Retinoic Acid Receptor beta (AID 2283004)
# Sequence of human Retinoic Acid Receptor beta (RARb), RARB (gene 5915) (P10826 whole entry, looked up, the tested form may be a part): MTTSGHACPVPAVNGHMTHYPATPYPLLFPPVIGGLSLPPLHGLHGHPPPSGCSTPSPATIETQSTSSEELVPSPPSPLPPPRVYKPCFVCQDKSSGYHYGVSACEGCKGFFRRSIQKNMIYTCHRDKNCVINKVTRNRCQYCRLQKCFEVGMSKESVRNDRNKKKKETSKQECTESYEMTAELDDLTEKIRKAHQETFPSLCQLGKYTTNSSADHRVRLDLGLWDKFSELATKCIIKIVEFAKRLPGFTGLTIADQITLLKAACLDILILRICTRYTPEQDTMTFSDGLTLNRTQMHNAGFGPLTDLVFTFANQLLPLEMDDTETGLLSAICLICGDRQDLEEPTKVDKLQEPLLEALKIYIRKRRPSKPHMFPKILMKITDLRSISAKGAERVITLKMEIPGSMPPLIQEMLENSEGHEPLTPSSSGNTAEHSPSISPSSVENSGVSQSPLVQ
# Summary of the method: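 Fluorescent capillary-electrophoresis detection of GAL4-UAS reporter mRNA defines the endpoint, with induction over DMSO-treated wells scored as activity. Transiently transfected human hepatoma HepG2 cells expressing exogenous NR–Gal4 proteins are exposed to test chemicals for 24 h.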
# [9] = target: Retinoic acid receptor alpha (Homo sapiens) (UniProt P10276); test: ATG_RARa_TRANS: Attagene TRANS-FACTORIAL HepG2 Assay for human Retinoic Acid Receptor alpha (RARa) (AID 2283005)
# Sequence of Retinoic acid receptor alpha (Homo sapiens) (P10276 whole entry, looked up, the tested form may be a part): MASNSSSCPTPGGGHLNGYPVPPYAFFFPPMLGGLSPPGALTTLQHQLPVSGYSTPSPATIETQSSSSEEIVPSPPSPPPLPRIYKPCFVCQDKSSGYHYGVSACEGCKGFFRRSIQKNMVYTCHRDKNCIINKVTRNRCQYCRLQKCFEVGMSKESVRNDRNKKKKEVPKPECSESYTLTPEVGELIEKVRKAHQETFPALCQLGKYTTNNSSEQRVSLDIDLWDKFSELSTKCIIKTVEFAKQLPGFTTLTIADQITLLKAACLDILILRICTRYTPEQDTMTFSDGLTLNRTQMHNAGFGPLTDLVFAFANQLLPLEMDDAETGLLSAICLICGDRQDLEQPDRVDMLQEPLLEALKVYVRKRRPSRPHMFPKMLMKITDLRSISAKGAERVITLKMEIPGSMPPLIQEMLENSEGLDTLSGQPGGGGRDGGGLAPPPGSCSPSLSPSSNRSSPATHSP
# Summary of the method: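 Reporter transcripts, measured by RT-PCR with fluorescent labeling and capillary electrophoresis after 24 h dosing, reflect activity of an exogenous human RARa–GAL4 fusion in transiently transfected HepG2. Fitted for increase relative to DMSO.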
# [10] = target: human Retinoic Acid Receptor gamma (RARg), RARG (gene 5916) (UniProt P13631); test: ATG_RARg_TRANS: Attagene TRANS-FACTORIAL HepG2 Assay for human Retinoic Acid Receptor gamma (RARg) (AID 2283009)
# Sequence of human Retinoic Acid Receptor gamma (RARg), RARG (gene 5916) (P13631 whole entry, looked up, the tested form may be a part): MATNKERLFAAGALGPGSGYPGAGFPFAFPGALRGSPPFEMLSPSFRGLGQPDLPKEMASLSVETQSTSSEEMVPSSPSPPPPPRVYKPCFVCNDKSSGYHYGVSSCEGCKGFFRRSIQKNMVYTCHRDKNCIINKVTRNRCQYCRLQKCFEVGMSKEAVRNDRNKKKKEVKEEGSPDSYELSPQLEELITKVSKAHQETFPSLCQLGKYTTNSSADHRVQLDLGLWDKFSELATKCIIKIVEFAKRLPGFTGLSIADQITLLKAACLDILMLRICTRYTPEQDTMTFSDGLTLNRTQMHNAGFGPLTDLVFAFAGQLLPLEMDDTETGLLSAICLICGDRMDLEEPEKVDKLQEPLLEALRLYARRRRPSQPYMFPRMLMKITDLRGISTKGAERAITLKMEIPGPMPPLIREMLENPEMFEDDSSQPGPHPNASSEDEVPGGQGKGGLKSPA
# Summary of the method: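 HepG2 cells transiently transfected with multiplexed reporter units expressing chimeric RARg-GAL4 and GAL4-UAS-driven reporters; 24 h compound exposure. Reporter mRNA quantified by RT-PCR with fluorescent labelling and capillary electrophoresis; gain-of-signal fitted relative to DMSO baseline.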
smiles,measurement,setting,value
CC(C)(CO)CO,outcome,[1],inactive
same,outcome,[2],inactive
same,outcome,[3],inactive
O=C(OCc1ccccc1)c1ccccc1O,outcome,[4],inactive
same,outcome,[5],inactive
same,AC50,[6],62.7 µM (active)
C=CCOC(=O)/C=C\C(=O)OCC=C,AC50,[4],27.5 µM (active)
same,outcome,[5],inactive
same,AC50,[7],1.96 µM (active)
same,outcome,[6],inactive
CN(C)CCC=C1c2ccccc2CCc2ccccc21,outcome,[4],inactive
same,outcome,[5],inactive
same,outcome,[7],inactive
same,AC50,[6],24 µM (active)
CCC(C)C1CCCCC1=O (stereo unspecified),outcome,[4],inactive
same,outcome,[8],inactive
same,outcome,[9],inactive
same,outcome,[7],inactive
same,outcome,[6],inactive
same,outcome,[10],inactive
CCCc1ccc(O)cc1,outcome,[4],inactive
same,outcome,[5],inactive
same,outcome,[7],inactive
same,outcome,[6],inactive
CC1=CC[C@@H](C(C)(C)O)CC1,outcome,[4],inactive
same,outcome,[5],inactive
same,outcome,[7],inactive
same,outcome,[6],inactive
O=S(=O)(O)CCCN1CCOCC1,outcome,[4],inactive
same,outcome,[5],inactive
same,outcome,[7],inactive
same,outcome,[6],inactive
CCCCCCOc1ccc(O)cc1,outcome,[4],inactive
same,outcome,[5],inactive
same,AC50,[7],27.6 µM (active)
same,AC50,[6],15 µM (active)
same,outcome,[10],inactive
CN(C)c1ccc(C=O)cc1,outcome,[4],inactive
same,outcome,[5],inactive
same,outcome,[7],inactive
same,outcome,[6],inactive
S=c1[nH][nH]c(=S)s1,outcome,[4],inactive
same,outcome,[5],inactive
same,outcome,[6],inactive
CCCCCc1cccc(=O)o1,outcome,[4],inactive
same,outcome,[5],inactive
same,AC50,[7],10.6 µM (active)
same,outcome,[6],inactive
NS(=O)(=O)c1cc(C(=O)O)c(NCc2ccco2)cc1Cl,outcome,[4],inactive
same,outcome,[5],inactive
same,AC50,[7],42.7 µM (active)
same,outcome,[6],inactive
CCCCCCCCCCO[C@@H]1O[C@H](CO)[C@@H](O)[C@H](O)[C@H]1O,outcome,[4],inactive
same,outcome,[5],inactive
same,outcome,[7],inactive
same,outcome,[6],inactive
same,outcome,[10],inactive
COC(=O)C(C)Oc1ccc(Oc2ncc(C(F)(F)F)cc2Cl)cc1 (stereo unspecified),outcome,[4],inactive
same,outcome,[5],inactive
same,AC50,[7],48.9 µM (active)
same,AC50,[6],40.6 µM (active)
CC(CCO)CC(C)(C)C (stereo unspecified),outcome,[4],inactive
same,outcome,[9],inactive
same,outcome,[7],inactive
same,outcome,[6],inactive
same,outcome,[10],inactive
O=Cc1ccccc1O,outcome,[4],inactive
same,outcome,[5],inactive
same,outcome,[7],inactive
same,outcome,[6],inactive
same,outcome,[10],inactive
C1=COCCC1,outcome,[4],inactive
same,outcome,[8],inactive
same,outcome,[6],inactive
CCC(C)(CCCC(C)C)OC(C)=O (stereo unspecified),outcome,[4],inactive
same,outcome,[5],inactive
same,outcome,[7],inactive
same,outcome,[6],inactive
NNC(=O)OCc1ccccc1,outcome,[4],inactive
same,outcome,[5],inactive
same,outcome,[7],inactive
same,outcome,[6],inactive
CC(=O)CCc1ccc(O)cc1,outcome,[4],inactive
same,outcome,[5],inactive
same,outcome,[7],inactive
same,outcome,[6],inactive
CN(C)C(=O)Nc1ccccc1,outcome,[4],inactive
same,outcome,[5],inactive
same,outcome,[7],inactive
same,outcome,[6],inactive
OCC=Cc1ccccc1,outcome,[4],inactive
same,outcome,[5],inactive
same,outcome,[6],inactive
CC(=O)OC(C)(C)C,outcome,[4],inactive
same,outcome,[5],inactive
same,outcome,[7],inactive
same,outcome,[6],inactive
CCCCCCCCCCCCCCCCCC(=O)OCCCCCCCCCCCCCC(C)C,outcome,[4],inactive
same,outcome,[5],inactive
same,outcome,[7],inactive
same,outcome,[6],inactive
CCC(=O)OC/C=C(\C)CCC=C(C)C,outcome,[4],inactive
same,outcome,[5],inactive
same,outcome,[7],inactive
same,outcome,[6],inactive
CCNC(=S)NCC,outcome,[4],inactive
same,outcome,[5],inactive
same,outcome,[7],inactive
same,outcome,[6],inactive
CCCCCCCCOC(=O)c1ccc(O)cc1,outcome,[4],inactive
same,outcome,[9],inactive
same,outcome,[6],inactive
same,outcome,[10],inactive
CCC(=O)OC(C)(C)C1CC=C(C)CC1 (stereo unspecified),outcome,[4],inactive
same,outcome,[5],inactive
same,outcome,[7],inactive
same,AC50,[6],33.1 µM (active)
C=C(C)C(=O)OCCC[Si](OC)(OC)OC,outcome,[4],inactive
same,outcome,[8],inactive
same,outcome,[6],inactive
CCCCCCCCCCCCOC(C)=O,outcome,[4],inactive
same,outcome,[9],inactive
same,outcome,[7],inactive
same,outcome,[6],inactive
same,outcome,[10],inactive
CC1(C)CC(N)CC(C)(CN)C1 (stereo unspecified),outcome,[4],inactive
same,outcome,[5],inactive
same,outcome,[7],inactive
same,outcome,[6],inactive
same,outcome,[10],inactive
[O-]/[N+](=N\O)c1ccccc1,outcome,[4],inactive
same,outcome,[5],inactive
same,AC50,[7],16.6 µM (active)
same,outcome,[6],inactive
CCCCCCCCSCc1cc(C)c(O)c(CSCCCCCCCC)c1,outcome,[4],inactive
same,outcome,[5],inactive
same,outcome,[7],inactive
same,outcome,[6],inactive
C=CC(=O)OCCCCCC,outcome,[4],inactive
same,outcome,[5],inactive
same,outcome,[6],inactive
CCCCCC1C(=O)CCC1CC(=O)OC (stereo unspecified),outcome,[4],inactive
same,outcome,[8],inactive
same,outcome,[9],inactive
same,outcome,[7],inactive
same,outcome,[6],inactive
same,outcome,[10],inactive
O=C(C=Cc1ccccc1)OCCCc1ccccc1,outcome,[9],inactive
same,outcome,[10],inactive
[Cu+],outcome,[9],inactive
C[C@H](CCC(=O)O)[C@H]1CC[C@H]2[C@@H]3CC[C@@H]4C[C@H](O)CC[C@]4(C)[C@H]3CC[C@]12C,AC50,[5],54.1 µM (active)
same,AC50,[7],29.1 µM (active)
same,AC50,[6],8.67 µM (active)
CC(=O)C1=C(C)[C@@H]2C[C@@]3(C1)[C@H](C)CC[C@H]3C2(C)C,outcome,[5],inactive
same,AC50,[7],100 µM (active)
same,AC50,[6],2.1 µM (active)
CC(C)=CC(=O)O,outcome,[5],inactive
same,outcome,[7],inactive
same,outcome,[6],inactive
CCCO,outcome,[8],inactive
same,outcome,[9],inactive
same,outcome,[6],inactive
same,outcome,[10],inactive
Cc1cccc(O)c1,outcome,[5],inactive
same,outcome,[7],inactive
same,outcome,[6],inactive
Nc1cc([N+](=O)[O-])ccc1C(=O)O,outcome,[8],inactive
same,outcome,[9],inactive
same,outcome,[7],inactive
same,outcome,[6],inactive
same,outcome,[10],inactive
